USP17 inh: inhibitors of human USP17 deubiquitinase. A8MUK1. purified USP17, Ub-rhodamine cleavage fluorescence, 3 h. AID 1645855. actives 6.5% (n = 47,000). inhibition, % at 50 µM
USP28 block: human USP28 deubiquitinase inhibition. AID 1645857. purified USP28, Ub-rhodamine cleavage fluorescence, 30 min. actives 3% (n = 47,000). inhibition, % at 25 µM. Q96RU2
Target sequence (Q96RU2 whole entry, looked up): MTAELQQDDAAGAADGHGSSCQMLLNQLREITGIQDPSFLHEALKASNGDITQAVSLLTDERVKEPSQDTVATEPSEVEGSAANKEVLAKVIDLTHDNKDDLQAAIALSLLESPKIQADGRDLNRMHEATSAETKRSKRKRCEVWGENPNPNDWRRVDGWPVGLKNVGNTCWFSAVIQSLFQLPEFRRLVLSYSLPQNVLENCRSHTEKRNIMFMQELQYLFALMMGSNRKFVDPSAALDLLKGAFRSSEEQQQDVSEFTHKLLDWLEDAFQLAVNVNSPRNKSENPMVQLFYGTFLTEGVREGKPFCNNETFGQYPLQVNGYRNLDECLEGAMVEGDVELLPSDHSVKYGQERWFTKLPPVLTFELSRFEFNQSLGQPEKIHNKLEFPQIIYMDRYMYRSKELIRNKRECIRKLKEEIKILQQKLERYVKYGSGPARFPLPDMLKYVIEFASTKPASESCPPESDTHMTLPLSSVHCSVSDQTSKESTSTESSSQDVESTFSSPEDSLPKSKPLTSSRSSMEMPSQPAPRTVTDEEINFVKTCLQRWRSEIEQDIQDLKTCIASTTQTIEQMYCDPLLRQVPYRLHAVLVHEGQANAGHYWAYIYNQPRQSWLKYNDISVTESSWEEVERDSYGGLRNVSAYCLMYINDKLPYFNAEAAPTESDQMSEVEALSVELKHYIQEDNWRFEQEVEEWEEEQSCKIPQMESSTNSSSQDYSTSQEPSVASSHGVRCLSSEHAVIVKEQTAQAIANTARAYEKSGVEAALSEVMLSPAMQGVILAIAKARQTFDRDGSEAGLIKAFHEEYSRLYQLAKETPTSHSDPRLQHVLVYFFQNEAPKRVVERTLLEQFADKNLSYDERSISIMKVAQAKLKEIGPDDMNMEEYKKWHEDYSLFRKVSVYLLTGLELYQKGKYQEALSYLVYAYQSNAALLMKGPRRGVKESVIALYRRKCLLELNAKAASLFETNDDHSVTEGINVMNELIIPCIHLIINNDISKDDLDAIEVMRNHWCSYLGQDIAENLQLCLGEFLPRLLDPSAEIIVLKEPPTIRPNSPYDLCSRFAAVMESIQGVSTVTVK
USP30 inh: inhibitors of human USP30 deubiquitinase; Q70CQ3; purified USP30, Ub-rhodamine cleavage fluorescence; inhibition, % at 25 µM; actives 5.3% (n = 47,000); AID 1645860
* marks the source's active call; other numbers are inactive results; · = no result shown. Only some compounds are listed: those with a hit (about 11% of all), similar ones and a draw of the others. Cut-off read from the data, not from the text of the source: active = inhibition above about 30%; inactive = the rest.

SMILES	USP17 inh	USP28 block	USP30 inh
CC(=O)Nc1ccc2nc(NC(=O)C34CC5CC(CC(C5)C3)C4)sc2c1	37.2*	6.7	13.5
O=C(NCc1ccncc1)c1ccc(-n2cccn2)c(C#Cc2cccnc2)c1	42.7*	-9.2	-6.7
CC(=O)CSc1nc(C)nc2c1oc1ccccc12	29.0	5.1	0.9
Cc1cc(N2C(=O)OCC2C(C)C)nc(C2CCN(S(C)(=O)=O)CC2)n1 (centres undefined)	-0.9	-0.3	9.3
O=C(NCCc1ccc(F)cc1)c1csc2c1CCCC2	4.8	21.8	15.0
NS(=O)(=O)c1cc(C(=O)OCC(=O)Nc2ccc(N3CCOCC3)cc2)ccc1Cl	33.7*	-1.4	13.6
CCC(=O)N1CCN(c2nc3c(s2)CC(C(=O)NCc2cccnc2)CC3)CC1 (centres undefined)	-0.1	-8.4	-2.3
CCc1nc2c(C#N)c(-c3ccc(Cl)cc3)ccn2n1	66.4*	41.5*	83.4*
O=C(NC1CC1)c1ccc2c(=O)n(-c3ccc(F)cc3)cnc2c1	20.2	-20.2	-10.5
O=C(Cn1c(=O)n(Cc2ccc(C(=O)NCc3ccco3)cc2)c(=O)c2ccccc21)Nc1ccc2c(c1)OCCO2	80.9*	58.1*	48.0*
Cc1sc(NC(=O)CNc2ccccc2)nc1-c1ccc2c(c1)CCN2C(=O)C(C)C	50.8*	5.0	-13.3
CCOC(=O)C1CCN(c2nc3cc(C)nn3c3ccccc23)CC1	10.9	13.0	20.2
CC1(c2cc3ccccc3o2)NC(=O)N(CC(=O)c2ccc[nH]2)C1=O (centres undefined)	-6.2	-9.7	-141.1
Cc1c(C(=O)NCC2CCCO2)nnn1-c1cccc(Cl)c1 (centres undefined)	-22.5	-9.8	-8.7
Cc1nc(SCC(=O)Nc2cccc3ccccc23)c2oc3ccccc3c2n1	30.6*	24.8	41.9*
O=C(NC(Cc1c[nH]c2ccccc12)c1nc2ccccc2[nH]1)c1ccccc1 (centres undefined)	34.4*	-1.7	-38.1
COc1cc(/C=C/C(=O)O)ccc1O	-1.6	-3.5	6.7
CCC(=O)N1CCc2cc(C(=O)Nc3ccccc3OC)ccc21	8.2	43.3*	17.4
COc1ccc(NC(=O)CSc2cn[nH]n2)cc1	2.2	-1.9	0.9
COc1ccc(-c2cc(C(=O)OCC(=O)NCc3ccccc3OC)c3ccccc3n2)cc1	-5.3	-4.0	-26.1
Cc1sc(NC(=O)Cn2nnc3ccccc3c2=O)nc1-c1ccc2c(c1)CCN2C(=O)C(C)C	56.1*	·	·
COc1cccc(CC(=O)N[C@@H](C)c2nc3cc(-c4ccccc4F)ncn3n2)c1	24.3	8.5	26.1
CNc1ncccc1CN1CCN(C2CCOCC2)CC(C(N)=O)C1 (centres undefined)	-0.2	-19.6	-2.5
O=C(COc1ccc(F)cc1)NC(c1ccc(F)cc1)c1nnc(-c2ccccc2)o1 (centres undefined)	6.3	4.8	10.8
O=C(CCSc1nnnn1-c1ccccc1)Nc1cc(C(F)(F)F)ccc1Cl	40.4*	0.6	7.6
SMILES	USP17 inh	USP28 block	USP30 inh
O=C(CC1CCCCC1)N1CCCC(c2[nH]nc3nccnc23)C1 (centres undefined)	6.4	13.7	21.8
Cc1ccc(NC(=O)Cn2cncc(-c3nc(-c4ccccc4)cs3)c2=O)cc1F	8.7	-2.7	-13.7
O=C(NCc1nc(-c2ccc3c(c2)ncn3C2CCCC2)no1)c1cccs1	1.2	-33.6	-243.1
Clc1ccc2oc(-c3cccs3)nc2c1	5.3	3.9	10.0
O=C(CCc1ccccc1)N(Cc1cccnc1)c1nc2cc3c(cc2s1)OCO3	9.8	5.9	8.1
COc1ccccc1-c1noc(Cn2ccn3nc(-c4ccc(F)cc4)cc3c2=O)n1	-5.1	-5.4	-31.9
CCc1ccc(OC(C)C(=O)Nc2ccc3nsnc3c2)cc1 (centres undefined)	25.5	21.1	6.4
COc1cccc(CN2CCn3nc(-c4ccccc4OC)cc3C2)c1	14.4	10.9	-0.9
O=C(c1ccnnc1)N1CCO[C@@H]2CC(COc3ccccn3)C[C@H]21 (some centres undefined)	-9.3	-9.3	-4.3
Cc1ccc(NC(=O)CC(c2ccc(F)cc2)N2Cc3ccccc3C2=O)nc1 (centres undefined)	0.6	16.3	11.1
O=C(Nc1ccc2[nH]c(=O)[nH]c2c1)c1cc2c(s1)CCCCC2	25.8	13.9	-62.5

Screening data (PubChem)
